# Measurements published in PubChem BioAssay (NCI).
# About 79,000 compounds went through this panel and 15% of them were active in at least one assay; those are over-represented in the sample as a whole. Values without a mark were called inactive. Activity calls are given as the source filed them. No stated cut-off is given here; in the data, active means growth inhibition above about 70%; inactive means the rest.
# Tests used:
# [1] = NCI Yeast Anticancer Drug Screen. Data for the rad50 strain (AID 155);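 further: 0% = growth of vehicle-only cultures of the same strain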; details: S. cerevisiae rad50 strain growth inhibition; at 50.0 µM; hits give high values
# Method in brief: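 Yeast carrying a defined DNA repair defect were exposed to test compounds, and growth was compared with vehicle-treated controls to give percent inhibition.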
# [2] = NCI Yeast Anticancer Drug Screen. Data for the mec2-1 strain (AID 157); details: S. cerevisiae mec2-1 strain, at 50.0 µM, hits give high values
# Method in brief: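 Readout is yeast growth inhibition, normalised to vehicle-treated controls, in the mec2-1 strain exposed to compound.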
# [3] = NCI Yeast Anticancer Drug Screen. Data for the sgs1 mgt1 strain (AID 161);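 further: 0% = growth of cultures given vehicle only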; details: S. cerevisiae sgs1 mgt1 strain, at 50.0 µM, hits give high values
# Method in brief: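 Yeast cells carrying a defined DNA-repair defect were exposed to test compounds. Growth inhibition was measured relative to vehicle-treated controls.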
# [4] = NCI Yeast Anticancer Drug Screen. Data for the cln2 rad14 strain (AID 165);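 further: 0% = growth equal to vehicle treated cultures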; details: S. cerevisiae cln2 rad14 strain, at 50.0 µM, hits give high values
# Method in brief: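 Relative to vehicle controls, growth inhibition of compound-treated cln2 rad14 yeast was recorded.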
# [5] = NCI Yeast Anticancer Drug Screen. Data for the bub3 strain (AID 167); details: S. cerevisiae bub3 mutant strain, at 50.0 µM, hits give high values
# Method in brief: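 Compounds were applied to a genetically altered yeast strain carrying a cell-cycle control defect. Growth inhibition was scored against vehicle-treated controls.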
# [6] = NCI Yeast Anticancer Drug Screen. Data for the mlh1 rad18 strain (AID 175); details: S. cerevisiae mlh1 rad18 strain growth inhibition; at 50.0 µM; hits give high values
# Method in brief: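 Test agents were incubated with a yeast strain of defined genotype (DNA damage repair defect). Inhibition of growth was derived by comparison with vehicle-exposed cultures.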
Structure (SMILES),growth inhibition [1],growth inhibition [2],growth inhibition [3],growth inhibition [4],growth inhibition [5],growth inhibition [6]
COC(=O)C1(C)CCCC2(C)C1CCC13OC1C1(C(C)C)OC1CC23 (stereo unspecified),5.1%,-20.6%,11.1%,-26.4%,-3%,8.2%
Cn1c2ccccc2c2oc(CO)cc(=O)c21,13.2%,0.4%,5.8%,23.9%,10.4%,19.3%
C/C(=N\NC(=S)Nc1ccc(C(=O)O)cc1)c1nccc2ccccc12,3.2%,1.1%,4.2%,28.9%,9.75%,7.25%
Nc1ncnc2c1ccn2Cc1c(F)cccc1Cl,-0.8%,-7.3%,-10.9%,-1.2%,6.05%,-13.6%
NC(=O)c1csc(C2OC3COP(=O)(O)OC3C2O)n1 (stereo unspecified),-21.1%,-26.2%,-38.6%,-5.65%,-29.1%,-28.9%
O=C1CCCCC1C(O)(C(F)(F)F)C(F)(F)Cl (stereo unspecified),-20.4%,-28.9%,-36.7%,-13.7%,-30.2%,-20.1%
COc1ccc(C(=O)Cc2ccc3ccccc3n2)cc1,-4.75%,16.7%,-6.8%,-24.9%,-10.8%,4.45%
CN1N=C(c2ccccc2O)/C(=C/c2c(-c3ccccc3O)[nH]n(C)c2=O)C1=O,6.85%,-0.55%,-6.1%,0.75%,4.6%,31.9%
CN(C)NC1=NS(=O)(=O)c2cc3c(cc2S1)N(N(C)C)C(=O)c1cc2c(cc1N(N(C)C)C3=O)SC(NN(C)C)=NS2(=O)=O,-6.3%,-22.5%,-14.4%,2.35%,16.4%,-2.9%
O=C(O)c1cc(C2CC2)nc2ccccc12,-1%,1.6%,0.55%,-0.95%,-14.6%,24.6%
CCCCCCCC/C=C\CCCCCCCCCCCC(=O)O,-5.7%,5.75%,0.4%,-46%,-17%,-6.25%
CC1(C)CNC(=O)C2(C=NC(C)(C)CNC(=O)C3(C=N1)CCCO3)CCCO2 (stereo unspecified),-10.2%,-5.6%,-36.2%,-8.55%,-17.6%,-11.2%
O=[N+]([O-])c1cccc([I+]c2cccc([N+](=O)[O-])c2)c1,98.5% (active),95.8% (active),97.7% (active),96.5% (active),97.2% (active),98.2% (active)
N#C/C(=C/NC(=S)Nc1ccccc1)C(N)=O,-31.6%,-30.8%,-26.8%,-20%,-15.7%,-16.5%
C=CCNC=O,2.55%,3.6%,-6.4%,-5.05%,14.4%,-18.1%
CCCCn1cnc2c(=S)nc[nH]c21,-2.7%,-1.9%,-6.35%,-11.6%,-1%,-0.95%
O=C(Nc1c(C(=O)NC2CCCCC2)[nH]c(=O)[nH]c1=O)c1ccc(Cl)cc1,-18.8%,-1.35%,-19.4%,2.85%,-0.25%,5.5%
O=C(/C=C/c1ccccc1)/C=N/N1C(=S)N(c2ccccc2)C(=Nc2ccccc2)C1=Nc1ccccc1,-7.4%,-15.8%,-12.9%,-20.2%,-20.1%,-21.6%
CCOc1ccc2nc(NC(=O)C(=O)C(C#N)CC(C)(C)C=O)sc2c1 (stereo unspecified),-13.8%,-22.8%,-17.6%,7.7%,-12.6%,-28.1%
Cc1ccc(S(=O)(=O)CN2C(=O)C(c3ccccc3)(c3ccccc3)C23OC(c2ccc(Cl)cc2)=CC3=O)cc1 (stereo unspecified),-2.35%,-7.7%,-5.7%,-20.1%,-35.7%,-21.9%
N#Cc1ccc(/C=C2\Cc3ccccc3C2=O)cc1,-30.6%,-29.7%,-35%,9.5%,-18.8%,3.5%

Structure (SMILES),growth inhibition [1],growth inhibition [2],growth inhibition [3],growth inhibition [4],growth inhibition [5],growth inhibition [6]
CCCS(=O)(=O)CCCCCCCCCCC(=O)O,-5.45%,-11.4%,-7.8%,-28.7%,-7.15%,-6.2%
COc1cc(C2C3=C(CCC3=O)Oc3cc4c(cc32)OCO4)cc(OC)c1OC (stereo unspecified),2.55%,17.1%,-12.2%,2.05%,-4.55%,1.8%
CC(=O)N(/C=C\C1=[N+](C)CCS1)c1ccccc1,10.2%,-10.4%,20.4%,18.9%,18.1%,12.7%
COc1ccc(/C=C(\C(C)=O)C(=O)Nc2ccccc2)cc1,21.1%,16.4%,22.2%,39.1%,6.2%,25.4%
CCC(C(=O)O)C1=CCCCC1 (stereo unspecified),15.7%,-13.6%,16.2%,16.1%,-14.2%,4.45%
CCCCCCCCCC(=O)N/N=C/c1cccs1,0.95%,24.2%,3.9%,-12.7%,35.8%,15.3%
CC(N)(CCBr)C(=O)O (stereo unspecified),3.85%,5.2%,-0.05%,-4.75%,-5.95%,-17.4%
CC(C)(O)c1c(F)c(F)c(F)c(F)c1F,17.2%,-13.7%,5.1%,17.6%,27.8%,7.15%
S=C1CNC(=S)CN1,-4.15%,-21.9%,0.7%,8.75%,10.8%,-22.9%
CCC(=O)C(C)C(=O)N(CC(C)C)CC(C)C (stereo unspecified),-12.7%,-6.85%,-5.3%,-11.8%,-0.2%,-19.8%
OC1CCCC2CCCC12 (stereo unspecified),1%,1.15%,-8.1%,15.4%,16.4%,-5.75%
CCOC(=O)C1CSCN1C(C)=O (stereo unspecified),-33.4%,-20.6%,-4.3%,-34.5%,-11.8%,-21.9%
CC(=O)Nc1ccc(O)c([N+](=O)[O-])c1,3.1%,3.3%,3.3%,-36%,-9.15%,-11.4%
CC(C)(C)OC(=O)N(CCCN)CCCCN,-7.65%,-9.75%,-40.5%,-21.4%,-32%,-53.9%
Cc1cc2c(c(O)c1-c1c(C)cc(O)c3c1C(=O)C=CC3=O)C(=O)C=CC2=O,-7.1%,-43.4%,-8.5%,-0.2%,-27.9%,-43.2%
CCOc1ccc(NC(=O)C(=O)C(C(=O)c2ccc3ccccc3c2)C2OC(=O)c3ccccc32)cc1 (stereo unspecified),13.1%,3.45%,-2.4%,-17.6%,7.85%,6.8%
O=c1cc(NCc2cccc([N+](=O)[O-])c2)[nH]c(=O)[nH]1,0.1%,8.2%,5.05%,-12.6%,-5.5%,6.6%
CN1C(=O)C2(C=CCCC2)c2ccccc21 (stereo unspecified),-10.5%,-8.4%,-0.7%,-14.3%,-0.5%,-10.4%
CC(C)(C)C(=O)Oc1ccc(/C=C/C(=O)c2ccc(OC(=O)C(C)(C)C)cc2)cc1,-5.45%,-20.9%,-28%,-20.9%,-22.9%,-24.4%
CN(C)C(=O)C1C2CC3OC(=O)C1C3C2 (stereo unspecified),15.8%,-5.4%,6.2%,-41.3%,-1.65%,-0.6%
